An excerpt weighted towards active compounds, which were near 9.5% of everything screened.
HPGD inh – inhibitors of human 15-hydroxyprostaglandin dehydrogenase (HPGD); P15428; purified HPGD, NADH fluorescence kinetic, PGE2 substrate; Potency, µM, usual class: inhibitors; 4.3% of 150,000 active; AID 894; active = well fitted inhibition curve with a large enough effect, not every such curve was filed as active; inconclusive = small, poorly fitted or top-dose-only effect, or another doubt; inactive = no such curve, though single readings can be large or run the other way
Target sequence (P15428 whole entry, looked up): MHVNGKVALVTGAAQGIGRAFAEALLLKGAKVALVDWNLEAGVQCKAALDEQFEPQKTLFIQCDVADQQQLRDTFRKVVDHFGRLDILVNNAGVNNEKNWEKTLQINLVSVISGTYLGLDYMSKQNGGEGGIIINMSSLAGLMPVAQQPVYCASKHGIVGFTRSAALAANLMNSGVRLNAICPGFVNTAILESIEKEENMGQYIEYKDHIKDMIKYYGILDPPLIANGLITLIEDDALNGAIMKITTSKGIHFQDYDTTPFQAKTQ
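NADH formation kinetics: reaction with 30 uM PGE2 and 1 mM NAD+ (final), 20 nM enzyme, Tris-HCl pH 8 with Tween 20, after 15 min compound preincubation at room temperature. Fluorescence change, last versus first of five reads.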
Tau FP inhib – tau fibrillization inhibition (FP); Potency, µM (highest dose often 57.7 µM), actives largely listed as inhibitors; 0.39% of 280,000 active; K18 P301L tau heparin fibrillization, Alexa594 FP, 6 h; also: nearly all actives have a fitted effect of over 55% in size
Target sequence (P10636 561-689 P618L limits assumed): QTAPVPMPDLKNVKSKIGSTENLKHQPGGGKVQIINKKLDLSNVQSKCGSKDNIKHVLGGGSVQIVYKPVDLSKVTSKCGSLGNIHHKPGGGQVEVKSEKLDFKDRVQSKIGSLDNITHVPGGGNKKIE
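Steps: dispense K18 P301L tau (15 uM plus 0.24 uM Alexa 594 tracer, final) in pH 7 sodium acetate; add compound; add heparin (20 uM final); incubate 6 hr, 37 C; add ThT (30 uM final); after 1 hr ambient, read FP.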
NPSR antag – antagonists of human neuropeptide S receptor cAMP signaling; 1% of 220,000 active; CHO-NPSR cells, cAMP TR-FRET, antagonist mode; AID 1461; Potency, µM (top dose mostly 38.3 µM), most hits filed as inhibitors; Q6W5P4; also: nearly all actives have a fitted effect of over 50% in size
Tau fluor cs – counter-screen for tau fibril formation inhibitors; tau K18 P301L Alexa594 fluorescence, heparin fibrillization; Potency, µM (highest dose often 57.7 µM); 0.93% of 280,000 active; also: nearly all actives have a fitted effect of over 55% in size
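Human tau K18 P301L (15 uM unlabeled, 0.24 uM Alexa 594-labeled) in 100 mM sodium acetate pH 7 with 20 uM heparin, 6 hr at 37 C. ThT 30 uM added, 1 hr ambient; Alexa 594 FP and total fluorescence read at 555/632 nm.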
Tau fibril ThT – blocks human tau fibril formation measured by thioflavin T. recombinant tau K18 P301L, heparin-induced fibrillization, ThT fluorescence. 2.1% of 270,000 active. Potency, µM (top dose mostly 57.4 µM), usual class: inhibitors; also: nearly all actives have a fitted effect of over 55% in size
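Fibril formation assay: tau K18 P301L at 15 uM with trace Alexa 594 label, heparin inducer 20 uM, pH 7 sodium acetate buffer, 37 C for 6 hr; endpoint ThT signal.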
ALDH1A1 block – blocks purified human ALDH1A1 activity; P00352; Purified ALDH1A1, NADH fluorescence, propionaldehyde substrate; Potency, µM (highest dose often 75.3 µM), hits mostly inhibitors; 7.3% of 220,000 active; AID 1030; active = well fitted inhibition curve with a large enough effect, not every such curve was filed as active; inconclusive = small, poorly fitted or top-dose-only effect, or another doubt; inactive = no such curve, though single readings can be large or run the other way
Hits are given with their value; [ ] = remark or other dose. Unless noted, calls follow the shape of the dose curve; as a rule, active = well fitted curve in the direction sought with a large enough effect; inconclusive = small, poorly fitted or top-dose-only effect, or another doubt; inactive = no such curve, though single readings can be large; an effect the other way counts as inactive or inconclusive.

Screening Cc1cc(C)n(-c2ccc(C(=O)OCC(=O)NCc3ccc(F)cc3)cc2)n1 returned HPGD inh inactive, Tau FP inhib inactive, NPSR antag inactive, Tau fluor cs inactive, Tau fibril ThT inactive and ALDH1A1 block inactive.
Screening Cc1ccc(NC(=O)Nc2cn(CC(C)C)c(=O)c3ccccc23)cc1N(C)C returned Tau FP inhib inconclusive, Tau fluor cs 25µM[quencher] and Tau fibril ThT inconclusive.
For CCOC(=O)C(CC)Sc1nc2c(c(=O)[nH]c(=O)n2C)n1C/C=C(/C)Cl (stereo not drawn) the results were HPGD inh 3.98µM, Tau FP inhib inactive, NPSR antag inactive, Tau fluor cs inactive, Tau fibril ThT inactive and ALDH1A1 block 3.55µM.
O=C(OCC(=O)N1CCN(C(=O)c2ccco2)CC1)c1ccccc1 was read as Tau FP inhib inactive, NPSR antag inactive, Tau fluor cs inactive, Tau fibril ThT inactive and ALDH1A1 block inconclusive.
Screening COc1ccc(CCCc2nnc(SCc3nc4ccccc4c(=O)[nH]3)n2C)c(C)c1 returned Tau FP inhib inactive, NPSR antag inactive, Tau fluor cs inactive and Tau fibril ThT inactive.
CCCn1c(SCCc2ccccc2)nc2c1c(=O)[nH]c(=O)n2C was read as HPGD inh inactive, Tau FP inhib inactive, NPSR antag inactive[7.67 µM], Tau fluor cs inactive, Tau fibril ThT inactive and ALDH1A1 block inconclusive.
Screening CC(C)n1c(O)c(/C=C2\C=Nc3ccccc32)sc1=Nc1ccccc1 returned HPGD inh inactive, Tau FP inhib inactive, NPSR antag inactive, Tau fluor cs inconclusive, Tau fibril ThT inactive and ALDH1A1 block inactive.
For Cc1ccc2c(c1)C(c1ccccc1)N(C(=O)c1ccc(Br)o1)CC(=O)N2 (stereo not drawn) the results were HPGD inh inactive, Tau FP inhib inactive, NPSR antag inactive, Tau fluor cs inactive, Tau fibril ThT inactive and ALDH1A1 block inactive.
Screening COC(=O)c1cn(-c2ccccc2)nc1-c1ccccc1 returned HPGD inh inactive, Tau FP inhib inconclusive, NPSR antag inactive, Tau fluor cs inconclusive, Tau fibril ThT inactive and ALDH1A1 block inactive.
Screening CCN(CC)c1ccc(N=Cc2ccccc2[N+](=O)[O-])cc1 returned HPGD inh inactive, Tau FP inhib inconclusive, NPSR antag inactive, Tau fluor cs inconclusive, Tau fibril ThT 14µM and ALDH1A1 block 2µM.
Screening COc1ccc(C(=O)CN2CCN(S(=O)(=O)c3cccc([N+](=O)[O-])c3)CC2)cc1OC returned HPGD inh inconclusive, Tau FP inhib inactive, NPSR antag inactive, Tau fluor cs inactive, Tau fibril ThT inconclusive and ALDH1A1 block 20µM.
`CCOC(=O)N1CCC(NS(=O)(=O)c2ccc3c(c2)CCN3C(C)=O)CC1` gave HPGD inh inactive, Tau FP inhib inactive, NPSR antag inactive, Tau fluor cs inactive, Tau fibril ThT inactive and ALDH1A1 block inactive.
For S=C(c1ccc(-c2ccc(Cl)c(Cl)c2)o1)N1CCOCC1 the results were HPGD inh 25.1µM, Tau FP inhib inactive, NPSR antag inactive, Tau fluor cs inactive, Tau fibril ThT 10µM and ALDH1A1 block 8.91µM.
CNC(=S)N1CCN(c2ccc(Cl)c(Cl)c2)CC1 was read as Tau FP inhib inactive, NPSR antag inactive, Tau fluor cs inactive, Tau fibril ThT inconclusive and ALDH1A1 block inactive.
CCCc1noc2c1C(c1cc(Br)ccc1F)C(C#N)=C(N)N2 (stereo not drawn) was read as Tau FP inhib inactive, NPSR antag inactive, Tau fluor cs inactive, Tau fibril ThT inactive and ALDH1A1 block 11µM.
Screening C=CCc1cccc(CNc2nc3ccccc3n2C(C)C)c1O returned HPGD inh inactive, Tau FP inhib inactive, NPSR antag inconclusive, Tau fluor cs 11.2µM[quencher], Tau fibril ThT inactive and ALDH1A1 block inactive.
Screening CCNC(=S)N(CCc1c(C)[nH]c2ccc(C)cc12)Cc1cc(OC)c(OC)c(OC)c1 returned HPGD inh inactive, Tau FP inhib inconclusive, NPSR antag inactive, Tau fluor cs inconclusive, Tau fibril ThT inconclusive and ALDH1A1 block inactive.
`Cc1ccnc(NC(c2ccccc2F)c2ccc3cccnc3c2O)c1` (stereo not drawn) gave Tau FP inhib inactive, Tau fluor cs inactive and Tau fibril ThT inconclusive.
